Laboratory results published in ChEMBL document CHEMBL1961873, “Compounds: GSK PKIS; Assays: Nanosyn kinase panel” (2012).

Experiments:
[1] = target: Calcium/calmodulin-dependent protein kinase type II subunit alpha (Homo sapiens) (UniProt Q9UQM7); details: at 1 µM;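 also: reported value is a mean percent inhibition of CAMK2A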
[2] = target: Calcium/calmodulin-dependent protein kinase type II subunit delta (Homo sapiens) (UniProt Q13557); details: at 0.1 µM
[3] = target: Calcium/calmodulin-dependent protein kinase type II subunit delta (Homo sapiens) (UniProt Q13557); details: at 1 µM
[4] = target: T1, Calcium/calmodulin-dependent protein kinase type IV (Homo sapiens) (UniProt Q16566); details: at 0.1 µM
T1 sequence (whole entry): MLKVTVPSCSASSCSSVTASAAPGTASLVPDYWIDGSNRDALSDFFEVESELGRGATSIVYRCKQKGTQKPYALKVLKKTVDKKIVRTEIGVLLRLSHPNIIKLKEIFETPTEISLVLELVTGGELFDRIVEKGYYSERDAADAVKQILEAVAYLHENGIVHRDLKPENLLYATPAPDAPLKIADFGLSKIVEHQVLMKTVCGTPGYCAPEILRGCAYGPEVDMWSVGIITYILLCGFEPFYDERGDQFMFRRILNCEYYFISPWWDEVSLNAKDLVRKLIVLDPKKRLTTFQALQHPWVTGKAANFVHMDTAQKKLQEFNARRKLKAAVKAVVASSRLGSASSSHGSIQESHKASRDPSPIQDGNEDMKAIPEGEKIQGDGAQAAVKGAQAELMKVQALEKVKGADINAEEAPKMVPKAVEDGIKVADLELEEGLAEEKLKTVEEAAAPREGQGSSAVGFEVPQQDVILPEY

[5] = target: T1, Calcium/calmodulin-dependent protein kinase type IV (Homo sapiens); details: at 1 µM
[6] = target: T2, Serine/threonine-protein kinase Chk1 (Homo sapiens) (UniProt O14757); details: at 0.1 µM
T2 sequence (whole entry): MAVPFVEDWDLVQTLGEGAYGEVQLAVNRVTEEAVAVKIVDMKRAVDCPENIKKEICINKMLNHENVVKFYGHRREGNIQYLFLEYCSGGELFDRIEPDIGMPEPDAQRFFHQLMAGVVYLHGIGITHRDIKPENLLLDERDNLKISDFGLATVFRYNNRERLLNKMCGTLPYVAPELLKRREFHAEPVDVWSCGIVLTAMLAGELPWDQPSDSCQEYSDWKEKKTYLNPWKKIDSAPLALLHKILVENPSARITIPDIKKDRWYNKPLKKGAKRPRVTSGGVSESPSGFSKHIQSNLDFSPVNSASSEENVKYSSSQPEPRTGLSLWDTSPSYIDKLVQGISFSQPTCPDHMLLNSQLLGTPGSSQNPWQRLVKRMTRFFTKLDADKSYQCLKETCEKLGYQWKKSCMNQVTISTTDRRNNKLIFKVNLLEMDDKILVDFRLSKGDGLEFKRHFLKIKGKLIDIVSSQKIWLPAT

[7] = target: T2, Serine/threonine-protein kinase Chk1 (Homo sapiens); details: at 1 µM
[8] = target: Serine/threonine-protein kinase Chk2 (Homo sapiens) (UniProt O96017); details: at 0.1 µM
[9] = target: Serine/threonine-protein kinase Chk2 (Homo sapiens) (UniProt O96017); details: at 1 µM
[10] = target: Death-associated protein kinase 1 (Homo sapiens) (UniProt P53355); details: at 0.1 µM
[11] = target: Death-associated protein kinase 1 (Homo sapiens) (UniProt P53355); details: at 1 µM
[12] = target: T3, Serine/threonine-protein kinase DCLK2 (Homo sapiens) (UniProt Q8N568); details: at 0.1 µM
T3 sequence (whole entry): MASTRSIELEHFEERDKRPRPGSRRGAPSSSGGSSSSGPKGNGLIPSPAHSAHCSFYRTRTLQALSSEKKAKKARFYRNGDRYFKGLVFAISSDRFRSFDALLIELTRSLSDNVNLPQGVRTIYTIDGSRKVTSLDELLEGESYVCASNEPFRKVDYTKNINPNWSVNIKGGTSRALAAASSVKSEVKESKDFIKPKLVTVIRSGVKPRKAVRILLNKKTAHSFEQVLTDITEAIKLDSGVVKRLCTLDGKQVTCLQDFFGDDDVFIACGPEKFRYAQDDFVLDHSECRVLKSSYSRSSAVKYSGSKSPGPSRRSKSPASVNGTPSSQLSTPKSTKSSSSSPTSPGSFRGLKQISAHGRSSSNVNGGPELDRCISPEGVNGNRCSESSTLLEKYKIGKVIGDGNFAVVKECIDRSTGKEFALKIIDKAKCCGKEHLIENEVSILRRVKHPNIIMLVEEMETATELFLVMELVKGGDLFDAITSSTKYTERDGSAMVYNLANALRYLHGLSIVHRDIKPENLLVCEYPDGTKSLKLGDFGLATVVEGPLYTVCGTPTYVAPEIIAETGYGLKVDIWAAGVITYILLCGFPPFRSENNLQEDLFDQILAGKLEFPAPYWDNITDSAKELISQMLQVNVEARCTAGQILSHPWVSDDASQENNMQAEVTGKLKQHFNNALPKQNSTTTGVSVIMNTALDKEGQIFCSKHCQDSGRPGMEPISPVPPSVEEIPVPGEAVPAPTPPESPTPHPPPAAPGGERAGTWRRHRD

[13] = target: T3, Serine/threonine-protein kinase DCLK2 (Homo sapiens); details: at 1 µM
[14] = target: MAP kinase-activated protein kinase 2 (Homo sapiens) (UniProt P49137); details: at 0.1 µM
[15] = target: MAP kinase-activated protein kinase 2 (Homo sapiens) (UniProt P49137); details: at 1 µM
[16] = target: MAP kinase-activated protein kinase 3 (Homo sapiens) (UniProt Q16644); details: at 0.1 µM
[17] = target: MAP kinase-activated protein kinase 3 (Homo sapiens) (UniProt Q16644); details: at 1 µM
[18] = target: Serine/threonine-protein kinase MARK1 (Homo sapiens) (UniProt Q9P0L2); details: at 0.1 µM
[19] = target: Serine/threonine-protein kinase MARK1 (Homo sapiens) (UniProt Q9P0L2); details: at 1 µM
[20] = target: MAP/microtubule affinity-regulating kinase 3 (Homo sapiens) (UniProt P27448); details: at 0.1 µM;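 also: mean percent inhibition of MARK3 kinase activity, measured within the GSK PKIS screening panel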
Sequence of MAP/microtubule affinity-regulating kinase 3 (Homo sapiens) (P27448 whole entry, looked up): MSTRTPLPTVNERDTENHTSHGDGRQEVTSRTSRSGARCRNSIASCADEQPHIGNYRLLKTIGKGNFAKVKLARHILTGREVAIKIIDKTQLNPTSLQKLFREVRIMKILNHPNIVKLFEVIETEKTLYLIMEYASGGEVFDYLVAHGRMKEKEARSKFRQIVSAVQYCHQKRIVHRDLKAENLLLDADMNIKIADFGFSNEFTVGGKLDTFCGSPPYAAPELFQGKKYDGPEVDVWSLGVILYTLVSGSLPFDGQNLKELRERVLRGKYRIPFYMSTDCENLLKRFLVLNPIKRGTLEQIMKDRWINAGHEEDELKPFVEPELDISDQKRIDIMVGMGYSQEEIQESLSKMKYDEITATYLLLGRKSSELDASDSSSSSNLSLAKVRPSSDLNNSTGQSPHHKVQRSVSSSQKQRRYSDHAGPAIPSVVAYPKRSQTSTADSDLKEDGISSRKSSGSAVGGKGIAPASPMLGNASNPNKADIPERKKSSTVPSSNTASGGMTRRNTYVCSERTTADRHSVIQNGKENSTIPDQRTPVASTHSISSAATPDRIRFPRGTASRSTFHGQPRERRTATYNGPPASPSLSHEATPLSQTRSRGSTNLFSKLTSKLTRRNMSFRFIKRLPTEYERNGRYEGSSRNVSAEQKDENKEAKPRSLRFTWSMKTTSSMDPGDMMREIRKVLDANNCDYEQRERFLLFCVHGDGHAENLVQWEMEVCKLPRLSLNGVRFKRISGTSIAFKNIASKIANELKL

Sequence of Death-associated protein kinase 1 (Homo sapiens) (P53355 whole entry, looked up): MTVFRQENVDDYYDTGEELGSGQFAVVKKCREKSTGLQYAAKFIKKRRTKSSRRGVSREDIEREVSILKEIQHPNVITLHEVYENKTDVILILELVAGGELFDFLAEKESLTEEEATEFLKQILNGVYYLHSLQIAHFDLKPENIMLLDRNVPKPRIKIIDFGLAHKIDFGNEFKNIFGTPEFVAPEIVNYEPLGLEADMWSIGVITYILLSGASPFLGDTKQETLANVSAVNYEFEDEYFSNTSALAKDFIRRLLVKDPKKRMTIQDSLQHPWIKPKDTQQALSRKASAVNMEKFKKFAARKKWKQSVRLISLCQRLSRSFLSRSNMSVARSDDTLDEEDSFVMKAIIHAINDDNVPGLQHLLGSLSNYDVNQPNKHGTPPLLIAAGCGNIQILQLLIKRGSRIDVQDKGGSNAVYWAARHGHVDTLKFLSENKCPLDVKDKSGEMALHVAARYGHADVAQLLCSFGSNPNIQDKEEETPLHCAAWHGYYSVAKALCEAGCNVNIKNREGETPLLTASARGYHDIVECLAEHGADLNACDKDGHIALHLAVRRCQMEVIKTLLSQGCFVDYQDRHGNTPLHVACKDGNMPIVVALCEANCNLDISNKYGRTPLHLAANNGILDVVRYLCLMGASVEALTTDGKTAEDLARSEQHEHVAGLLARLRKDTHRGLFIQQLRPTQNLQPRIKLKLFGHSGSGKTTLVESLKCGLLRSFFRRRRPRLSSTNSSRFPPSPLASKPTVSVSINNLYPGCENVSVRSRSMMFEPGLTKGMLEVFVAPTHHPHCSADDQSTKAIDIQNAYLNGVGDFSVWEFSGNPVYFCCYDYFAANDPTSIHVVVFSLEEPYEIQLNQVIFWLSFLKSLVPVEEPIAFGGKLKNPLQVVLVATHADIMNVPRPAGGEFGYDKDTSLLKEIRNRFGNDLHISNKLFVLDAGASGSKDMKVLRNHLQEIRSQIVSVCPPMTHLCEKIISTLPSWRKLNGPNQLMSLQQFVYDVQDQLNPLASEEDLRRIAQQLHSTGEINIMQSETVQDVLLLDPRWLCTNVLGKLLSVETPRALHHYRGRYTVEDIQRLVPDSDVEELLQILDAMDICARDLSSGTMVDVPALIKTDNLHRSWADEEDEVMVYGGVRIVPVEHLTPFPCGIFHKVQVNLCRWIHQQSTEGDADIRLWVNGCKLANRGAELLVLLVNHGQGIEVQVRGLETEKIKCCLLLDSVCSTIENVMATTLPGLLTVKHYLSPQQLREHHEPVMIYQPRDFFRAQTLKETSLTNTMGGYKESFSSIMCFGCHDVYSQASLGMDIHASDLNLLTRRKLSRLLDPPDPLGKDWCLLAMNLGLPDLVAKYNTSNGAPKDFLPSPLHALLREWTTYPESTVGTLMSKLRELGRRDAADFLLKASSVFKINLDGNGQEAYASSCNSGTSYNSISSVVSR
Sequence of MAP kinase-activated protein kinase 2 (Homo sapiens) (P49137 whole entry, looked up): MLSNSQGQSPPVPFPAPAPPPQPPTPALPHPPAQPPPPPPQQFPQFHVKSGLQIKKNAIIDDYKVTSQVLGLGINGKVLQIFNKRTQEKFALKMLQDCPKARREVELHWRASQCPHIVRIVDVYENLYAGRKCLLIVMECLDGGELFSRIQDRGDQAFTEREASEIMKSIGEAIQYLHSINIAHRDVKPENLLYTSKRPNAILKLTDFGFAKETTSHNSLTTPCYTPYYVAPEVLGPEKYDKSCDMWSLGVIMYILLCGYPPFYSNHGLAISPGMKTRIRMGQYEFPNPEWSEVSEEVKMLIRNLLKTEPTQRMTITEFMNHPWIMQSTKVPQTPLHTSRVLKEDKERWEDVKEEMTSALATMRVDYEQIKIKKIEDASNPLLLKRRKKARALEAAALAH
Sequence of Calcium/calmodulin-dependent protein kinase type II subunit delta (Homo sapiens) (Q13557 whole entry): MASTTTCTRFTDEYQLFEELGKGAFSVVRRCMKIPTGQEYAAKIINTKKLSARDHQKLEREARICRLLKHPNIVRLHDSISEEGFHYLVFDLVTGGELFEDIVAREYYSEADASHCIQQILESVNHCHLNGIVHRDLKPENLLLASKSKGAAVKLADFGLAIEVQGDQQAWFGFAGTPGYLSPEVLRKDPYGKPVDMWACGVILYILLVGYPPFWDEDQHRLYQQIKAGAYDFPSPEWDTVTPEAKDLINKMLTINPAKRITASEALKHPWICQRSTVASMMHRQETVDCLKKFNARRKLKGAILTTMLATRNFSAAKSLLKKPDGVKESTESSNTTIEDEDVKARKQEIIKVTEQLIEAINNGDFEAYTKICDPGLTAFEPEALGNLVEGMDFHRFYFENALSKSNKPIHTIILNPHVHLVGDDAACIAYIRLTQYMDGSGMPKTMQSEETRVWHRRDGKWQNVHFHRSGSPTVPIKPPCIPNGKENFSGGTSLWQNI
Sequence of Calcium/calmodulin-dependent protein kinase type II subunit alpha (Homo sapiens) (Q9UQM7 whole entry): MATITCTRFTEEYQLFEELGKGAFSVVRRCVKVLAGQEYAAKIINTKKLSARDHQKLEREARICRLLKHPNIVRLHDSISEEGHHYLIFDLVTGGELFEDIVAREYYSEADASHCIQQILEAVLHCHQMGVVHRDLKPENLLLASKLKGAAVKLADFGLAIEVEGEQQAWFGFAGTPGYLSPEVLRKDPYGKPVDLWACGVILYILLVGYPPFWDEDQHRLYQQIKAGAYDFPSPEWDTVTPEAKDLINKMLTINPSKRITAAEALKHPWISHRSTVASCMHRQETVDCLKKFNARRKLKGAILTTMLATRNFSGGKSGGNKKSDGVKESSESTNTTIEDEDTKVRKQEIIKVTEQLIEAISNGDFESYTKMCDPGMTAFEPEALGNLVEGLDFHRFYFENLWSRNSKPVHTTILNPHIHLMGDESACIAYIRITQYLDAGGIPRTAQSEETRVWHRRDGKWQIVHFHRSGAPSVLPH
Sequence of Serine/threonine-protein kinase MARK1 (Homo sapiens) (Q9P0L2 whole entry, looked up): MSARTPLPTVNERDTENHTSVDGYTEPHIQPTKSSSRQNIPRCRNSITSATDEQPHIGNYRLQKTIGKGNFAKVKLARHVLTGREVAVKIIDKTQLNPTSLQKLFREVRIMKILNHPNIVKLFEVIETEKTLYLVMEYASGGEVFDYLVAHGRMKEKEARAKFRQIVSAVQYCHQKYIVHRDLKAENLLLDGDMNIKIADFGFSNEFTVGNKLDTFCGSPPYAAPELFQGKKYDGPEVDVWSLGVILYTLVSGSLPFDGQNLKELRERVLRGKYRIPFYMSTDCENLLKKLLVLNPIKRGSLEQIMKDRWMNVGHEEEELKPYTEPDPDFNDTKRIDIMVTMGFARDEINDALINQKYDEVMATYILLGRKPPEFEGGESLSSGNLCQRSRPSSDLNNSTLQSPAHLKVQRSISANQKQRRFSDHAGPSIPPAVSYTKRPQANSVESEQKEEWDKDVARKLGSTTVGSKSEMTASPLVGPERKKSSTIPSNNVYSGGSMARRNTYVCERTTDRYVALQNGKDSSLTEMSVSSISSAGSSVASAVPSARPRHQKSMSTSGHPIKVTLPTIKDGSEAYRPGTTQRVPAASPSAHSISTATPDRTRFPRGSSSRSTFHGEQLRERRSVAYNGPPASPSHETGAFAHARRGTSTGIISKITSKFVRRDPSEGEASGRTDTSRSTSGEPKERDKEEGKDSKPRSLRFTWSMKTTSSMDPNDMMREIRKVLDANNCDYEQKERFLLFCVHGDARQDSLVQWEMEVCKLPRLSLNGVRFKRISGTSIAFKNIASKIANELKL
Sequence of Serine/threonine-protein kinase Chk2 (Homo sapiens) (O96017 whole entry): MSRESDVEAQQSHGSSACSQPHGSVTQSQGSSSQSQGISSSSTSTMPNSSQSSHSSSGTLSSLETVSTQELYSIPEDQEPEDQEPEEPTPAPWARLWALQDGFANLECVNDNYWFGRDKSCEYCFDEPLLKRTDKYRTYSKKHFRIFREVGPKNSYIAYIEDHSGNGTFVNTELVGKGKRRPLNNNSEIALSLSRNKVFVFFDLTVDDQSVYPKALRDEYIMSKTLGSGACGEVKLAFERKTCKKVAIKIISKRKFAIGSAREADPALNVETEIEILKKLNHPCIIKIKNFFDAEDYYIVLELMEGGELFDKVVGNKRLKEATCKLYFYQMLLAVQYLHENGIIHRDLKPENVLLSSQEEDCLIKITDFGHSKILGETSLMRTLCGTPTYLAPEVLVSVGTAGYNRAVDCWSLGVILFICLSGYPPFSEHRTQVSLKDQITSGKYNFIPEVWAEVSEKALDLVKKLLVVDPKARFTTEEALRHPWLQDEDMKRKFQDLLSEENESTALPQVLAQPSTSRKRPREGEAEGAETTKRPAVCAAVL

| Structure (SMILES) | inhibition [1] [%] | inhibition [2] [%] | inhibition [3] [%] | inhibition [4] [%] | inhibition [5] [%] | inhibition [6] [%] | inhibition [7] [%] | inhibition [8] [%] | inhibition [9] [%] | inhibition [10] [%] | inhibition [11] [%] | inhibition [12] [%] | inhibition [13] [%] | inhibition [14] [%] | inhibition [15] [%] | inhibition [16] [%] | inhibition [17] [%] | inhibition [18] [%] | inhibition [19] [%] | inhibition [20] [%] |
| --- | --- | --- | --- | --- | --- | --- | --- | --- | --- | --- | --- | --- | --- | --- | --- | --- | --- | --- | --- | --- |
| NC(=O)c1ccc(-c2nc(-c3ccccn3)c(-c3ccc4c(c3)OCO4)[nH]2)cc1 | 3.33 | 1.17 | 1.87 | 0.57 | 0.4 | -1.44 | 2.65 | 1.07 | 1.89 | 2.4 | 2.62 | -0.58 | -8.11 | 1.1 | 0.74 | 3.61 | 5.05 | 1.86 | 3.27 | 2.26 |
| COc1ccccc1Nc1ncc(-c2ccccc2)o1 | 0.2 | 3.81 | 4.92 | 0.89 | -8.72 | -2.97 | -2.91 | -2.63 | -3.53 | -1.69 | -4.43 | 2.18 | 0.52 | -0.33 | -1.84 | 0.93 | 1.35 | 2.73 | 5.68 | 4.5 |
| Nc1nc(-c2ccccn2)c(-c2ccc3ncccc3n2)s1 | 2.01 | 0.62 | 2.75 | -0.73 | -1.69 | 4.2 | 6.33 | 2.16 | 4.44 | 4.05 | 3.99 | 0.14 | -0.77 | 2.05 | 2.02 | 1.5 | 3.66 | 3.28 | 6.18 | 2.5 |
| CCCN1CCC=C(c2ccc(Nc3nc(Nc4ccccc4C(N)=O)c4cc[nH]c4n3)c(C)c2)C1 | 8.19 | 5.36 | 20.6 | -0.28 | 9.19 | 1.09 | 8.05 | 13.1 | 51.3 | 6.81 | 6.22 | -0.54 | 3.15 | 2.63 | 4.94 | 3.15 | 6.16 | 2.76 | 16.1 | 2.37 |
| COC(=O)Nc1nc2cc(Oc3cccc(NC(=O)Nc4cc(C(F)(F)F)ccc4F)c3)ccc2[nH]1 | 0.78 | 0.53 | 0.94 | 1.37 | 0.22 | -2.61 | -1.51 | -0.85 | 0.45 | 0.43 | -0.6 | 5.45 | -0.15 | -0.06 | -0.64 | 0 | 1.82 | 1.21 | 1.49 | 0.8 |
| COc1ccc(-c2ccncc2)cc1C(N)=O | 3.32 | 3.92 | 8.26 | -1.04 | 0.03 | 8.46 | 10.1 | 8.96 | 12.5 | 14 | 12.2 | -0.69 | 3.38 | 5.44 | 6.42 | 9.46 | 12.5 | 2.8 | 4.12 | 3.29 |
